Test systems include NCI-H23 lung; NCI-H226 lung; NCI-H322M lung; HOP-62 NSCLC; HOP-92 NSCLC; NCI-H522 lung; A549/ATCC NSCLC; 786-0 renal; COLO 205 colon; DU-145 prostate; K-562 leukemia; MALME-3M melanoma; MDA-MB-231 breast; RXF 393 renal; SF-268 CNS; SF-295 CNS; SF-539 CNS; UACC-257 melanoma; M14 melanoma.
Test in all cases: NCI-60 one-dose screen, 48 h (100 = growth as untreated, 0 = no growth, -100 = all killed)
Conditions in all cases: 10 µM

Compounds without any hit were thinned out: in the full panel of roughly 83,000, 20% have a hit.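 Growth was measured after 48 h exposure to one concentration of compound in 96-well plates. Values under 10 count as active.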 Values without a mark were called inactive. Calls of active or inactive are those of the source.

For the molecule `COc1cccc(C(=O)NNc2nc(N3CCOCC3)nc(N3CCN(C(c4ccccc4)c4ccccc4)CC3)n2)c1`, the growth with NCI-H23 lung is 84.2%; in the test with NCI-H226 lung, 83.6%; with NCI-H322M lung, 82.8%; in the test with HOP-62 NSCLC, 82.2%; in the test on HOP-92 NSCLC it was 70.3%; with NCI-H522 lung, 86.6%. For the same molecule, the growth in the test with A549/ATCC NSCLC is 62.4%; in the test on 786-0 renal, 86.6%; in the test with COLO 205 colon, 75.4%; in the test on DU-145 prostate, 87.2%; in the test on K-562 leukemia, 63.5%; in the test with MALME-3M melanoma, 91.7%. Besides, the growth in the test with MDA-MB-231 breast is 86.3%; in the test on RXF 393 renal, 69.4%; with SF-268 CNS, 71.5%; with SF-295 CNS, 87.3%; in the test on SF-539 CNS it was 93.6%; in the test with UACC-257 melanoma, 90.9%. The growth in the test with M14 melanoma is 114%.
With `Cn1c([N+](=O)[O-])cnc1C=C1C(=O)c2ccccc2C1=O`, the growth in the test on NCI-H23 lung was 53.7%; in the test on NCI-H226 lung, 81.7%; in the test on NCI-H322M lung, 72.7%; in the test with HOP-62 NSCLC, 74.7%; in the test on HOP-92 NSCLC, 20.4%; in the test on NCI-H522 lung, 3.27% (active). For the same molecule, the growth was 65.6% in the test on A549/ATCC NSCLC; 41.1% in the test with 786-0 renal; 42.3% in the test with COLO 205 colon; 46.5% in the test with DU-145 prostate; 15.8% in the test with K-562 leukemia; 42.5% in the test on MALME-3M melanoma. Further, the growth was 45.6% in the test on MDA-MB-231 breast; 4.59% (active) with RXF 393 renal; 17.7% with SF-268 CNS; 110% in the test with SF-295 CNS; 17.7% with SF-539 CNS; 37.4% in the test with UACC-257 melanoma. In addition, the growth with M14 melanoma is 19.3%.
In the case of `CC(C)(C)c1ccc(OCCCCCCN2CCNCC2)cc1`, the growth is 61.5% in the test on NCI-H23 lung; 73.4% with NCI-H226 lung; 85.1% in the test on NCI-H322M lung; 67.8% in the test with HOP-62 NSCLC; 16.8% with HOP-92 NSCLC; 66.2% with NCI-H522 lung. The growth in the test on A549/ATCC NSCLC is 55.1%; in the test on 786-0 renal, -50.7% (active); in the test with COLO 205 colon, -66.7% (active); in the test on DU-145 prostate, 86.2%; in the test on K-562 leukemia it was 0.864% (active); in the test on MALME-3M melanoma it was 60.6%. For the same molecule, the growth was 36.4% in the test with MDA-MB-231 breast; 46.2% in the test on RXF 393 renal; 78.2% in the test on SF-268 CNS; 57.7% in the test with SF-295 CNS; 68.9% in the test with SF-539 CNS; 93.6% in the test with UACC-257 melanoma. In the test with M14 melanoma, the growth is 22.6%.
For the molecule `CC(C)OCc1cc(CN2CCN(c3cccc(Cl)c3)CC2)c(O)c2ncccc12`, the growth was -44.8% (active) with NCI-H23 lung; 1.5% (active) in the test on NCI-H226 lung; -10.6% (active) with NCI-H322M lung; -0.196% (active) in the test on HOP-62 NSCLC; -35.2% (active) in the test on HOP-92 NSCLC; -26.2% (active) in the test on NCI-H522 lung. Further, the growth with A549/ATCC NSCLC is -5.68% (active); with 786-0 renal it was 0.332% (active); with COLO 205 colon, -43.1% (active); in the test on DU-145 prostate, 11.8%; in the test on K-562 leukemia, 3.38% (active); in the test on MALME-3M melanoma it was -40.6% (active). For the same molecule, the growth is -41.9% (active) with MDA-MB-231 breast; -14.9% (active) with RXF 393 renal; 5.89% (active) with SF-268 CNS; -71.8% (active) in the test with SF-295 CNS; -6.98% (active) in the test with SF-539 CNS; -36.7% (active) in the test with UACC-257 melanoma. Further, the growth with M14 melanoma is -17% (active).
In the case of `CC(C)/C(=N/O)c1ccccc1`, the growth was 103% in the test with NCI-H23 lung; 104% in the test on NCI-H226 lung; 133% in the test on NCI-H322M lung; 116% with HOP-62 NSCLC; 91.3% in the test with HOP-92 NSCLC; 90.8% with NCI-H522 lung. In addition, the growth is 111% in the test with A549/ATCC NSCLC; 88.2% in the test with 786-0 renal; 115% with COLO 205 colon; 114% in the test on DU-145 prostate; 104% with K-562 leukemia; 99.8% in the test on MDA-MB-231 breast. Further, the growth with RXF 393 renal was 121%; in the test with SF-268 CNS, 112%; in the test on SF-295 CNS, 103%; in the test on SF-539 CNS, 94.6%; in the test with UACC-257 melanoma, 109%; in the test on M14 melanoma it was 109%.
As to `Nc1ccccc1NC(=O)CCCCCCC(=O)Nc1ccc2c(c1)/C(=C/c1ccc[nH]1)C(=O)N2`, the growth in the test on NCI-H23 lung is 60.7%; with NCI-H226 lung, 45.5%; in the test on NCI-H322M lung it was 40.6%; in the test on HOP-62 NSCLC, 52.2%; in the test with HOP-92 NSCLC, 8.25% (active); with NCI-H522 lung it was 11.7%. Further, the growth in the test with A549/ATCC NSCLC is 47%; with 786-0 renal, 38.2%; in the test on COLO 205 colon it was 79.4%; with DU-145 prostate, 28.7%; in the test on K-562 leukemia, 46.8%; in the test on MALME-3M melanoma, 20%. Besides, the growth in the test on MDA-MB-231 breast is 55.5%; in the test on RXF 393 renal it was 21.2%; with SF-268 CNS it was 23.3%; in the test with SF-295 CNS it was 49.9%; in the test with SF-539 CNS, 17%; in the test with UACC-257 melanoma it was 63.5%. Further, in the test on M14 melanoma, the growth was 50.4%.
As for `Nc1c(CNCc2nnn(Cc3ccccc3)c2N)nnn1Cc1ccccc1`, the growth is 103% in the test with NCI-H23 lung; 100% in the test with NCI-H226 lung; 100% with NCI-H322M lung; 98.9% in the test with HOP-62 NSCLC; 90.3% in the test on HOP-92 NSCLC; 102% in the test on NCI-H522 lung. Moreover, the growth with A549/ATCC NSCLC is 101%; in the test on 786-0 renal it was 102%; in the test on COLO 205 colon, 114%; in the test on DU-145 prostate, 107%; in the test with K-562 leukemia it was 93.6%; with MALME-3M melanoma it was 79.9%. In addition, the growth with MDA-MB-231 breast was 108%; in the test with RXF 393 renal, 99.7%; in the test on SF-268 CNS, 103%; in the test with SF-295 CNS, 101%; in the test on SF-539 CNS it was 95.6%; with UACC-257 melanoma, 103%. Further, in the test with M14 melanoma, the growth is 98.5%.
As to `Cc1nnc2c3nnc(-c4ccc(Cl)cc4)n3c3ccccc3n12`, the growth was 103% with NCI-H23 lung; 94.7% in the test on NCI-H226 lung; 86.4% in the test on NCI-H322M lung; 93.4% with HOP-62 NSCLC; 79.5% in the test on HOP-92 NSCLC; 86.6% in the test with NCI-H522 lung. For the same molecule, the growth in the test with A549/ATCC NSCLC is 96.8%; in the test with 786-0 renal, 97.2%; in the test on COLO 205 colon, 111%; in the test with DU-145 prostate, 103%; in the test on K-562 leukemia, 90%; with MALME-3M melanoma, 88.6%. The growth is 100% in the test on MDA-MB-231 breast; 102% in the test with RXF 393 renal; 100% in the test on SF-268 CNS; 88.2% in the test with SF-295 CNS; 92.2% in the test with SF-539 CNS; 98.1% in the test on UACC-257 melanoma. For the same molecule, the growth in the test with M14 melanoma was 96.7%.

For the origin of these results see PubChem BioAssay (NCI).
